# Data taken from paper PMC5540273 (PLoS ONE, 2017).
# Where two headings read alike, the source gives them in different places.
# Experiments:
# DYRK1B = conditions: n = 1
# DYRK2 = conditions: concentration: 1 μM, replicates: in singlicate; n = 1
# EGFR = conditions: concentration: 1 μM, replicates: in singlicate; n = 1
# EIF2AK1 = conditions: n = 1
# EPHA1 = conditions: concentration: 1 μM, replicates: in singlicate; n = 1
# EPHA2 = conditions: concentration: 1 μM, replicates: in singlicate; n = 1
# EPHA3 = conditions: concentration: 1 μM, replicates: in singlicate; n = 1
# EPHA4 = conditions: concentration: 1 μM, replicates: in singlicate; n = 1
# EPHA5 = conditions: concentration: 1 μM, replicates: in singlicate; n = 1
# EPHA6 = conditions: n = 1
# EPHA7 = conditions: concentration: 1 μM, replicates: in singlicate; n = 1
# EPHA8 = conditions: concentration: 1 μM, replicates: in singlicate; n = 1
# EPHB1 = conditions: concentration: 1 μM, replicates: in singlicate; n = 1
# EPHB2 = conditions: concentration: 1 μM, replicates: in singlicate; n = 1
# EPHB3 = conditions: concentration: 1 μM, replicates: in singlicate; n = 1
# EPHB4 = conditions: concentration: 1 μM, replicates: in singlicate; n = 1
# EPHB6 = conditions: concentration: 1 μM, replicates: in singlicate; n = 1
# ERBB2 = conditions: concentration: 1 μM, replicates: in singlicate; n = 1
# ERBB3 = conditions: concentration: 1 μM, replicates: in singlicate; n = 1
# ERBB4 = conditions: concentration: 1 μM, replicates: in singlicate; n = 1
# [1] = concentration: 1 μM, replicates: in singlicate
# 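Note: KINOMEscan kinase panel screen.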
structure (smiles),measurement,setting,value
CCn1c(-c2nonc2N)nc2c(-c3ccccc3)ncc(OCCCN)c21.O=C(O)C(F)(F)F.O=C(O)C(F)(F)F [GSK260205],%Inh,DYRK1B; [1],0%
same,%Inh,DYRK2,14%
same,%Inh,EGFR,56%
same,%Inh,EIF2AK1; [1],90.8%
same,%Inh,EPHA1,24%
same,%Inh,EPHA2,0%
same,%Inh,EPHA3,12%
same,%Inh,EPHA4,0%
same,%Inh,EPHA5,0%
same,%Inh,EPHA6; [1],0%
same,%Inh,EPHA7,6%
same,%Inh,EPHA8,10%
same,%Inh,EPHB1,0%
same,%Inh,EPHB2,0%
same,%Inh,EPHB3,0%
same,%Inh,EPHB4,7%
same,%Inh,EPHB6,0%
same,%Inh,ERBB2,89%
same,%Inh,ERBB3,0%
same,%Inh,ERBB4,41%
Cn1cc(-c2cnc(N)c3c(-c4ccc5c(c4)CCN5C(=O)Cc4ccccc4)csc23)cn1 [GSK2593074],%Inh,DYRK1B; 1 µM,0%
same,%Inh,DYRK2,8%
same,%Inh,EGFR,3%
same,%Inh,EIF2AK1; 1 µM,7%
same,%Inh,EPHA1,11%
same,%Inh,EPHA2,0%
same,%Inh,EPHA3,0%
same,%Inh,EPHA4,11%
same,%Inh,EPHA5,0%
same,%Inh,EPHA6; 1 µM,11%
same,%Inh,EPHA7,6%
same,%Inh,EPHA8,8%
same,%Inh,EPHB1,6%
same,%Inh,EPHB2,2%
same,%Inh,EPHB3,4%
same,%Inh,EPHB4,9%
same,%Inh,EPHB6,98.3%
same,%Inh,ERBB2,0%
same,%Inh,ERBB3,4%
same,%Inh,ERBB4,0%
Cc1ccc(NC(=O)c2cccc(N3CCCCC3)c2)cc1-c1ccc(C(=O)NCC2CC2)cc1 [GSK1917008],%Inh,DYRK1B; [1],0%
same,%Inh,DYRK2,18%
same,%Inh,EGFR,35%
same,%Inh,EIF2AK1; [1],8%
same,%Inh,EPHA1,18%
same,%Inh,EPHA2,33%
same,%Inh,EPHA3,4%
same,%Inh,EPHA4,37%
same,%Inh,EPHA5,3%
same,%Inh,EPHA6; [1],34%
same,%Inh,EPHA7,24%
same,%Inh,EPHA8,41%
same,%Inh,EPHB1,30%
same,%Inh,EPHB2,0%
same,%Inh,EPHB3,27%
same,%Inh,EPHB4,31%
same,%Inh,EPHB6,21%
same,%Inh,ERBB2,0%
same,%Inh,ERBB3,0%
same,%Inh,ERBB4,2%
N#CC1(c2cccc(C(=O)Nc3cccc(Oc4ccc5nc(NC(=O)C6CC6)sc5n4)c3)c2)CC1,%Inh,DYRK1B; [1],1%
same,%Inh,DYRK2,0%
same,%Inh,EGFR,36%
same,%Inh,EIF2AK1; [1],0%
same,%Inh,EPHA1,76%
same,%Inh,EPHA2,97.1%
same,%Inh,EPHA3,50%
same,%Inh,EPHA4,81%
same,%Inh,EPHA5,89%
same,%Inh,EPHA6; [1],91.3%
same,%Inh,EPHA7,0%
same,%Inh,EPHA8,98.9%
same,%Inh,EPHB1,95.8%
same,%Inh,EPHB2,100%
same,%Inh,EPHB3,50%
same,%Inh,EPHB4,95.9%
same,%Inh,EPHB6,99.5%
same,%Inh,ERBB2,22%
same,%Inh,ERBB3,0%
same,%Inh,ERBB4,0%
CN(C)CCNS(=O)(=O)c1ccc(-c2ccnc3[nH]ccc23)cc1 [GSK977620],%Inh,DYRK1B; [1],47%
same,%Inh,DYRK2,64%
same,%Inh,EGFR,37%
same,%Inh,EIF2AK1; [1],0%
same,%Inh,EPHA1,24%
same,%Inh,EPHA2,14%
same,%Inh,EPHA3,0%
same,%Inh,EPHA4,0%
same,%Inh,EPHA5,0%
same,%Inh,EPHA6; [1],0%
same,%Inh,EPHA7,7%
same,%Inh,EPHA8,3%
same,%Inh,EPHB1,16%
same,%Inh,EPHB2,0%
same,%Inh,EPHB3,0%
same,%Inh,EPHB4,0%
same,%Inh,EPHB6,0%
same,%Inh,ERBB2,0%
same,%Inh,ERBB3,0%
same,%Inh,ERBB4,30%
Nc1cccc(-c2ccc3c(N)n[nH]c3c2)c1 [GSK2193613],%Inh,DYRK1B; [1],0%
same,%Inh,DYRK2,74%
same,%Inh,EGFR,0%
same,%Inh,EIF2AK1; [1],0%
same,%Inh,EPHA1,9%
same,%Inh,EPHA2,5%
same,%Inh,EPHA3,15%
same,%Inh,EPHA4,0%
same,%Inh,EPHA5,0%
same,%Inh,EPHA6; [1],3%
same,%Inh,EPHA7,9%
same,%Inh,EPHA8,29%
same,%Inh,EPHB1,9%
same,%Inh,EPHB2,0%
same,%Inh,EPHB3,13%
same,%Inh,EPHB4,14%
same,%Inh,EPHB6,14%
same,%Inh,ERBB2,0%
same,%Inh,ERBB3,0%
same,%Inh,ERBB4,0%
Cc1cc(-c2ccnc(Nc3cccc(C#N)c3)n2)cc(C)c1O [GSK1440913],%Inh,DYRK1B; [1],51%
same,%Inh,DYRK2,61%
same,%Inh,EGFR,38%
same,%Inh,EIF2AK1; [1],0%
same,%Inh,EPHA1,27%
same,%Inh,EPHA2,24%
same,%Inh,EPHA3,4%
same,%Inh,EPHA4,13%
same,%Inh,EPHA5,0%
same,%Inh,EPHA6; [1],13%
same,%Inh,EPHA7,18%
same,%Inh,EPHA8,21%
same,%Inh,EPHB1,18%
same,%Inh,EPHB2,19%
same,%Inh,EPHB3,18%
same,%Inh,EPHB4,16%
same,%Inh,EPHB6,90.3%
same,%Inh,ERBB2,27%
same,%Inh,ERBB3,7%
same,%Inh,ERBB4,0%
Cc1ccc(C)c(NC(=O)Nc2ccc(C)c(-c3ccc(C(=O)Nc4ccncc4)cc3)c2)c1 [GSK1398473],%Inh,DYRK1B; [1],25%
same,%Inh,DYRK2,10%
same,%Inh,EGFR,35%
same,%Inh,EIF2AK1; [1],0%
same,%Inh,EPHA1,0%
same,%Inh,EPHA2,19%
same,%Inh,EPHA3,0%
same,%Inh,EPHA4,29%
same,%Inh,EPHA5,15%
same,%Inh,EPHA6; [1],16%
same,%Inh,EPHA7,3%
same,%Inh,EPHA8,46%
same,%Inh,EPHB1,23%
same,%Inh,EPHB2,32%
same,%Inh,EPHB3,12%
same,%Inh,EPHB4,14%
same,%Inh,EPHB6,0%
same,%Inh,ERBB2,0%
same,%Inh,ERBB3,0%
same,%Inh,ERBB4,44%
COC(=O)Nc1nc2ccc(Oc3ccc(CC(=O)Nc4cc(C(F)(F)F)ccc4F)cc3)cc2[nH]1 [GW680903],%Inh,DYRK1B; [1],8%
same,%Inh,DYRK2,0%
same,%Inh,EGFR,30%
same,%Inh,EIF2AK1; [1],3%
same,%Inh,EPHA1,12%
same,%Inh,EPHA2,54%
same,%Inh,EPHA3,100%
same,%Inh,EPHA4,21%
same,%Inh,EPHA5,0%
same,%Inh,EPHA6; [1],34%
same,%Inh,EPHA7,9%
same,%Inh,EPHA8,64%
same,%Inh,EPHB1,32%
same,%Inh,EPHB2,26%
same,%Inh,EPHB3,9%
same,%Inh,EPHB4,20%
same,%Inh,EPHB6,22%
same,%Inh,ERBB2,30%
same,%Inh,ERBB3,12%
same,%Inh,ERBB4,7%
